Measured values taken from the supplement of paper PMC8728848.
This excerpt belongs to a sample that is enriched for the strongest signals.

Legend:
Assay in all cases: glycan array binding signal (z-score within array); higher = stronger binding
Conditions in all cases: glycan notation: IUPAC condensed, linker removed
[1] = molecular target: Fuc(a1-2)Gal(b1-3)GalNAc(a1-3)[Fuc(a1-2)]Gal(b1-4)Glc
Summary of the method: (§1)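 Negative Z-scores can be read as non-binding. The Z-score is calculated within each array and then averaged across arrays of one protein sequence at different concentrations or buffers and across linkers. Arrays, 3228 in all, were curated from the Consortium for Functional Glycomics database and kept only where the protein sequence was available.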

[2] = molecular target: Fuc(a1-2)Gal(b1-3)GlcNAc(b1-3)GalNAc
Summary of the method: as §1

[3] = molecular target: Fuc(a1-2)Gal(b1-3)GlcNAc(b1-3)[Neu5Ac(a2-6)Gal(b1-4)GlcNAc(b1-6)]Gal(b1-4)Glc
Summary of the method: as §1

[4] = molecular target: Fuc(a1-2)Gal(b1-4)GlcNAc(b1-3)Gal(b1-4)GlcNAc
Summary of the method: as §1

[5] = molecular target: Fuc(a1-2)Gal(b1-4)GlcNAc(b1-3)Gal(b1-4)GlcNAc(b1-3)Gal(b1-4)GlcNAc
Summary of the method: as §1

[6] = molecular target: Fuc(a1-2)Gal(b1-4)[Fuc(a1-3)]GlcNAc(b1-2)Man(a1-3)[Fuc(a1-2)Gal(b1-4)[Fuc(a1-3)]GlcNAc(b1-2)Man(a1-6)]Man(b1-4)GlcNAc(b1-4)[Fuc(a1-6)]GlcNAc
Summary of the method: as §1

[7] = molecular target: Fuc(a1-2)Gal(b1-4)[Fuc(a1-3)]GlcNAc(b1-3)Gal(b1-4)[Fuc(a1-3)]GlcNAc(b1-3)Gal(b1-4)[Fuc(a1-3)]GlcNAc
Summary of the method: as §1

[8] = molecular target: Fuc(a1-2)Gal3S(b1-4)GlcNAc
Summary of the method: as §1

[9] = molecular target: Fuc(a1-2)[Gal(a1-3)]Gal(b1-4)GlcNAc
Summary of the method: as §1

[10] = molecular target: Fuc(a1-2)[Gal(a1-3)]Gal(b1-4)GlcNAc(b1-2)Man
Summary of the method: as §1

[11] = molecular target: Fuc(a1-2)[GalNAc(a1-3)]Gal(b1-4)GlcNAc(b1-2)Man(a1-3)[Fuc(a1-2)[GalNAc(a1-3)]Gal(b1-4)GlcNAc(b1-2)Man(a1-6)]Man(b1-4)GlcNAc(b1-4)GlcNAc
Summary of the method: as §1

[12] = molecular target: Fuc(a1-2)[GalNAc(a1-3)]Gal(b1-4)GlcNAc(b1-3)Gal(b1-4)GlcNAc
Summary of the method: as §1

[13] = molecular target: Fuc(a1-2)[GalNAc(a1-3)]Gal(b1-4)GlcNAc(b1-6)GalNAc
Summary of the method: as §1

[14] = molecular target: Fuc(a1-3)[Gal(b1-4)]GlcNAc(b1-6)[Gal(b1-3)GlcNAc(b1-3)]Gal(b1-4)Glc
Summary of the method: as §1

[15] = molecular target: Fuc(a1-3)[GalNAc(b1-4)]GlcNAc
Summary of the method: as §1

[16] = molecular target: Gal(a1-3)Gal(b1-3)GlcNAc
Summary of the method: as §1

[17] = molecular target: Gal(b1-3)GlcNAc(b1-2)Man(a1-3)[GlcNAc(b1-4)][Gal(b1-3)GlcNAc(b1-2)Man(a1-6)]Man(b1-4)GlcNAc(b1-4)GlcNAc
Summary of the method: as §1

[18] = molecular target: Gal(b1-3)GlcNAc(b1-3)Gal(b1-4)GlcNAc(b1-2)[Gal(b1-3)GlcNAc(b1-3)Gal(b1-4)GlcNAc(b1-6)]Man(a1-6)[Gal(b1-3)GlcNAc(b1-3)Gal(b1-4)GlcNAc(b1-2)Man(a1-3)]Man(b1-4)GlcNAc(b1-4)[Fuc(a1-6)]GlcNAc
Summary of the method: as §1

[19] = molecular target: Gal(b1-3)GlcNAc(b1-3)Gal(b1-4)GlcNAc(b1-3)Gal(b1-4)GlcNAc(b1-2)[Gal(b1-3)GlcNAc(b1-3)Gal(b1-4)GlcNAc(b1-3)Gal(b1-4)GlcNAc(b1-6)]Man(a1-6)[Gal(b1-3)GlcNAc(b1-3)Gal(b1-4)GlcNAc(b1-3)Gal(b1-4)GlcNAc(b1-2)Man(a1-3)]Man(b1-4)GlcNAc(b1-4)[Fuc(a1-6)]GlcNAc
Summary of the method: as §1

[20] = molecular target: Gal(b1-3)[Fuc(a1-4)]GlcNAc(b1-3)Gal(b1-3)[Fuc(a1-4)]GlcNAc
Summary of the method: as §1

[21] = molecular target: Gal(b1-4)Glc
Summary of the method: as §1

[22] = molecular target: Gal(b1-4)GlcNAc(b1-3)Gal(b1-4)GlcNAc(b1-2)[Gal(b1-4)GlcNAc(b1-3)Gal(b1-4)GlcNAc(b1-6)]Man(a1-6)[Gal(b1-4)GlcNAc(b1-3)Gal(b1-4)GlcNAc(b1-2)Man(a1-3)]Man(b1-4)GlcNAc(b1-4)GlcNAc
Summary of the method: as §1

[23] = molecular target: Gal(b1-4)GlcNAc(b1-3)Gal(b1-4)GlcNAc(b1-3)Gal(b1-4)GlcNAc(b1-3)Gal(b1-4)GlcNAc(b1-2)[Gal(b1-4)GlcNAc(b1-3)Gal(b1-4)GlcNAc(b1-3)Gal(b1-4)GlcNAc(b1-3)Gal(b1-4)GlcNAc(b1-6)]Man(a1-6)[Gal(b1-4)GlcNAc(b1-3)Gal(b1-4)GlcNAc(b1-3)Gal(b1-4)GlcNAc(b1-3)Gal(b1-4)GlcNAc(b1-2)Man(a1-3)]Man(b1-4)GlcNAc(b1-4)[Fuc(a1-6)]GlcNAc
Summary of the method: as §1

[24] = molecular target: Gal(b1-4)GlcNAc(b1-6)Gal(b1-4)GlcNAc
Summary of the method: as §1

[25] = molecular target: Gal(b1-4)GlcNAc6P
Summary of the method: as §1

[26] = molecular target: Gal3S(b1-4)GlcNAc
Summary of the method: as §1

B1: MXA PilAct-eGFP (Myxococcus xanthus), Q59589 (protein)
chain: MRVSRFNPRNRGFTLIELMIVVAIIGILAAIAIPNFIKFQARSKQSEAKTNLKALYTAQKSFFSEKDRYSDFANEIGFAPERGNRYGYRVSAAAGDCEVRNAADLPVPAAGVPCISNDSFRFGANSAIDDPTPVVARFVPQGAAGWNTTLGVQPTIADCPNCNFFAGARGNADNEATFDDWVIAGFEGSGQVGPCSEAGNVASGTPYNTRNDVACDGAAQ
glycan array binding signal (z-score) [1]: 0.469
glycan array binding signal (z-score) [2]: -0.348
glycan array binding signal (z-score) [3]: -0.4
glycan array binding signal (z-score) [4]: 0.643
glycan array binding signal (z-score) [5]: 2.63
glycan array binding signal (z-score) [6]: -0.459
glycan array binding signal (z-score) [7]: -0.292
glycan array binding signal (z-score) [8]: -0.55
glycan array binding signal (z-score) [9]: 0.335
glycan array binding signal (z-score) [10]: -0.112
glycan array binding signal (z-score) [11]: 3.39
glycan array binding signal (z-score) [12]: -0.546
glycan array binding signal (z-score) [13]: 0.269
glycan array binding signal (z-score) [14]: -0.768
glycan array binding signal (z-score) [15]: -1.22
glycan array binding signal (z-score) [16]: -1.1
glycan array binding signal (z-score) [17]: 0.003
glycan array binding signal (z-score) [18]: 6.11
glycan array binding signal (z-score) [19]: 4.94
glycan array binding signal (z-score) [20]: -2.03
glycan array binding signal (z-score) [21]: -1.09
glycan array binding signal (z-score) [22]: -0.993
glycan array binding signal (z-score) [23]: 3.46
glycan array binding signal (z-score) [24]: 0.221
glycan array binding signal (z-score) [25]: 0.348
glycan array binding signal (z-score) [26]: -0.174
